# Assay results from PubChem BioAssay (NCATS).
# Results filed as inconclusive are left out. A call without a number means that no potency is given here. Calls of active or inactive are those of the source. Calls come from the whole dose curve; as a rule, active = well fitted curve in the direction sought with a large enough effect; inconclusive = small, poorly fitted or top-dose-only effect, or another doubt; inactive = no such curve, though single readings can be large; an effect the other way counts as inactive or inconclusive.
# Key:
# [1] = qHTS assay to identify small molecule inhibitors of chordoma cells - UCH-1 (AID 1259355); note: nearly all actives have a fitted effect of over 55% in size; note: potency is the fitted concentration of half-maximal effect
# Summary of the method: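 Seed 800 cells per well; incubate overnight at 37 C, 5% CO2. Add test compounds (15 concentrations), then the auranofin–topoisomerase-agent combination. Incubate 48hr, add CellTiter-Glo, wait 30min, read luminescence.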
# [2] = qHTS assay to identify small molecule inhibitors of chordoma cells - UCH-2 (AID 1259356)
# [3] = P-glycoprotein substrates identified in KB-8-5-11 adenocarcinoma cell line, qHTS therapeutic library screen (AID 1346987); note: nearly all actives have a fitted effect of over 65% in size; note: potency is the fitted concentration of half-maximal effect
# Summary of the method: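 KB-8-5-11: colchicine-selected sub-line of KB-3-1 over-expressing P-gp; assay medium lacked colchicine. 72 h drug exposure at 37 degree C, CellTiter-Glo.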
# [4] = P-glycoprotein substrates identified in KB-3-1 adenocarcinoma cell line, qHTS therapeutic library screen (AID 1346986); settings: KB-3-1 parental cells viability, CellTiter-Glo, 72 h; at 44.5 µM (top of the series); note: nearly all actives have a fitted effect of over 60% in size
# Summary of the method: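 Counter-screen: cherry-picked hits retested in the KB pair and in HEK-293 pcDNA/MDR-19 cells ± tariquidar. Primary screen used 72 h CellTiter-Glo viability in KB-3-1 and KB-8-5-11.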
smiles,measurement,setting,value
CCCn1c(=O)[nH]c(=O)c2[nH]cnc21,Potency,[1],inactive
same,Potency,[2],inactive
CCCCC1=NC2(CCCC2)C(=O)N1Cc1ccc(-c2ccccc2-c2nn[nH]n2)cc1,Potency,[1],inactive
same,Potency,[2],inactive
CCCCCCCCCCCCCCCC[N+](C)(C)CC,Potency,[1],inactive
COc1cccc2c1C(=O)c1c(O)c3c(c(O)c1C2=O)C[C@@](O)(C(C)=O)C[C@@H]3O[C@H]1C[C@H](N)[C@H](O)[C@H](C)O1,Potency,[1],1.78 µM (active)
NCCCC[C@H](N[C@@H](CCc1ccccc1)C(=O)O)C(=O)N1CCC[C@H]1C(=O)O,Potency,[1],inactive
same,Potency,[2],inactive
O=C(Nc1ccc(Oc2ccc(Cl)cc2)c(Cl)c1)c1cc(I)cc(I)c1O,Potency,[1],inactive
same,Potency,[2],inactive
CCN1CCC[C@H]1CNC(=O)c1c(OC)ccc(Br)c1OC,Potency,[1],inactive
same,Potency,[2],inactive
C[n+]1c2cc(N)ccc2cc2ccc(N)cc21 (tested in a mixture with another compound),Potency,[1],15.8 µM (active)
CC1=C(C(=O)O)N2C(=O)[C@@H](NC(=O)[C@H](N)c3ccc(O)cc3)[C@H]2SC1,Potency,[1],inactive
same,Potency,[2],inactive
Nc1nc2ncc(CNc3ccc(C(=O)N[C@@H](CCC(=O)O)C(=O)O)cc3)nc2c(=O)[nH]1,Potency,[1],inactive
same,Potency,[2],inactive
CC[C@H](C)C(=O)O[C@H]1CCC=C2C=C[C@H](C)[C@H](CC[C@@H]3C[C@@H](O)CC(=O)O3)[C@H]21,Potency,[1],inactive
same,Potency,[2],inactive
CCN(CCCc1ccccc1)CCCc1ccccc1,Potency,[1],inactive
same,Potency,[2],inactive
c1ccc(-c2ccc(C(c3ccccc3)n3ccnc3)cc2)cc1 (centres undefined),Potency,[1],inactive
same,Potency,[2],inactive
CN1CCCC(CC2c3ccccc3Sc3ccccc32)C1 (centres undefined),Potency,[1],inactive
same,Potency,[2],inactive
O=S1(=O)c2cccc3cccc(c23)N1CCCN1CCN(c2ccc(F)cc2)CC1,Potency,[1],inactive
same,Potency,[2],inactive
Cc1ccnc(NS(=O)(=O)c2ccc(N)cc2)n1,Potency,[1],inactive
same,Potency,[2],inactive
NC(=O)c1cc[n+](CC2=C(C(=O)[O-])N3C(=O)[C@@H](NC(=O)Cc4cccs4)[C@H]3SC2)cc1,Potency,[1],inactive
same,Potency,[2],inactive
CCN(CC)C(=O)N1CCN(C)CC1,Potency,[1],inactive
same,Potency,[2],inactive
CC(Cc1cccc(C(F)(F)F)c1)NCCOC(=O)c1ccccc1 (centres undefined),Potency,[1],inactive
same,Potency,[2],inactive
Cc1cccn2c(=O)c(-c3nnn[nH]3)cnc12,Potency,[1],inactive
same,Potency,[2],inactive
COc1cc(NS(C)(=O)=O)ccc1Nc1c2ccccc2nc2ccccc12,Potency,[1],28.2 µM (active)
COc1ccc(C2C(=O)c3ccccc3C2=O)cc1,Potency,[2],inactive
same,Potency,[3],inactive
Cc1cc(=O)n(-c2ccccc2)n1C,Potency,[2],inactive
same,Potency,[3],inactive
CN(C)CCCOc1nn(Cc2ccccc2)c2ccccc12,Potency,[2],inactive
same,Potency,[3],inactive
C=C1C[C@H]2[C@@H]3C=C(C)C4=CC(=O)CC[C@]4(C)[C@H]3CC[C@]2(C)[C@@]1(OC(C)=O)C(C)=O,Potency,[2],inactive
same,Potency,[3],14.6 µM (active)
C=C1C(=C/C=C2\CCC[C@]3(C)[C@@H]([C@H](C)/C=C/[C@@H](O)C4CC4)CC[C@@H]23)C[C@@H](O)C[C@@H]1O,Potency,[2],inactive
same,Potency,[3],8.2 µM (active)
CC(C)NC[C@@H](O)COc1cccc2ccccc12,Potency,[2],inactive
same,Potency,[3],inactive
N[C@H](CO)C(=O)O,Potency,[2],inactive
same,Potency,[3],inactive
C[C@]12C=CC(=O)C=C1[C@@H](F)C[C@@H]1[C@@H]2[C@@H](O)C[C@@]2(C)[C@H]1CC[C@]2(O)C(=O)CO,Potency,[2],inactive
same,Potency,[3],inactive
O=C1c2ccccc2C(=O)C1c1ccccc1,Potency,[2],inactive
same,Potency,[3],inactive
CC(=O)OCC(=O)[C@@]1(O)[C@H](C)C[C@H]2[C@@H]3CCC4=CC(=O)C=C[C@]4(C)[C@@]3(F)[C@@H](O)C[C@@]21C,Potency,[2],inactive
same,outcome,[4],inactive
same,Potency,[3],inactive
CC(=O)O[C@]1(C(C)=O)CC[C@H]2[C@@H]3C[C@H](C)C4=CC(=O)CC[C@]4(C)[C@H]3CC[C@@]21C,Potency,[2],inactive
same,outcome,[4],inactive
same,Potency,[3],10.3 µM (active)
O=C(CCN1CCC(c2ccccc2)C1)c1ccc2c(c1)OCCO2 (centres undefined),Potency,[2],inactive
same,Potency,[3],inactive
C[C@@H]1C[C@H]2[C@@H]3C[C@H](F)C4=CC(=O)C(Cl)=C[C@]4(C)[C@@]3(F)[C@@H](O)C[C@]2(C)[C@@]1(O)C(=O)CO,Potency,[2],inactive
same,Potency,[3],inactive
C[C@@H]1C(=O)NC2=Nc3cccc(Cl)c3CN21,Potency,[2],inactive
same,Potency,[3],0.82 µM (active)
CCC(=O)c1c(O)cc(O)cc1O,Potency,[2],inactive
same,Potency,[3],inactive
CCCCCCCCCCCCCCCCCC(=O)OCC(O)CO (centres undefined),Potency,[2],inactive
same,Potency,[3],inactive
CC(=O)[C@H]1CC[C@H]2[C@@H]3C[C@H](C)C4=CC(=O)CC[C@]4(C)[C@H]3[C@@H](O)C[C@]12C,Potency,[2],inactive
same,Potency,[3],6.99 µM (active)
Cc1ncc(CSSCc2cnc(C)c(O)c2CO)c(CO)c1O,Potency,[2],inactive
same,Potency,[3],inactive
O=C(O)CNC(=O)c1ccccc1,Potency,[2],inactive
same,Potency,[3],inactive
C[C@H](CCC(=O)O)[C@H]1CC[C@H]2[C@@H]3C(=O)C[C@@H]4CC(=O)CC[C@]4(C)[C@H]3CC(=O)[C@]12C,Potency,[2],inactive
same,Potency,[3],inactive
Nc1ccc(C(=O)Nc2ccccc2N)cc1,Potency,[2],inactive
same,Potency,[3],16.4 µM (active)
Oc1cc(O)c2c(c1)O[C@H](c1ccc(O)c(O)c1)[C@H](O)C2,Potency,[2],inactive
same,Potency,[3],inactive
